# Laboratory results from PubChem BioAssay (NCI).
# The panel holds about 83,000 compounds, 20% with a hit somewhere; the sample as a whole holds those more often.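 The test compound was applied at a single concentration to cells in 96-well plates for 48 hours, and percent growth was recorded.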 A number with no mark means an inactive call. Calls of active or inactive are those of the source. Rule for the calls: active = growth percent below 10; inactive = the rest.
# Tests used:
# Assay in all cases: NCI-60 one-dose screen, 48 h (100 = growth as untreated, 0 = no growth, -100 = all killed)
# Settings in all cases: 10 µM unless noted
# DU-145 prostate = tested on: DU-145 prostate
# K-562 leukemia = tested on: K-562 leukemia
# MALME-3M melanoma = tested on: MALME-3M melanoma
# MDA-MB-231 breast = tested on: MDA-MB-231 breast
# RXF 393 renal = tested on: RXF 393 renal
# SF-268 CNS = tested on: SF-268 CNS
# SF-295 CNS = tested on: SF-295 CNS
# SF-539 CNS = tested on: SF-539 CNS
# UACC-257 melanoma = tested on: UACC-257 melanoma
# M14 melanoma = tested on: M14 melanoma
# HCT-15 colon = tested on: HCT-15 colon
# HT29 colon = tested on: HT29 colon
# SNB-75 CNS = tested on: SNB-75 CNS
# SNB-19 CNS = tested on: SNB-19 CNS
# U251 CNS = tested on: U251 CNS
# PC-3 prostate = tested on: PC-3 prostate
# SK-MEL-5 melanoma = tested on: SK-MEL-5 melanoma
# UACC-62 melanoma = tested on: UACC-62 melanoma
# LOX IMVI melanoma = tested on: LOX IMVI melanoma
# SK-MEL-28 melanoma = tested on: SK-MEL-28 melanoma
Structure (SMILES),growth (DU-145 prostate) [%],growth (K-562 leukemia) [%],growth (MALME-3M melanoma) [%],growth (MDA-MB-231 breast) [%],growth (RXF 393 renal) [%],growth (SF-268 CNS) [%],growth (SF-295 CNS) [%],growth (SF-539 CNS) [%],growth (UACC-257 melanoma) [%],growth (M14 melanoma) [%],growth (HCT-15 colon) [%],growth (HT29 colon) [%],growth (SNB-75 CNS) [%],growth (SNB-19 CNS) [%],growth (U251 CNS) [%],growth (PC-3 prostate) [%],growth (SK-MEL-5 melanoma),growth (UACC-62 melanoma) [%],growth (LOX IMVI melanoma) [%],growth (SK-MEL-28 melanoma) [%]
O=C(Nc1ccccc1)P(=O)(O)c1ccccc1,108,95.7,123,100,105,98.5,122,90.2,96.5,103,99.5,114,78.8,103,94.6,95.5,102%,94.1,96,102
COc1cc(C2CC(C3C(=O)N(C)C(=O)N(C)C3=O)=NN2c2cc(Cl)cc(Cl)c2)cc(OC)c1OC (stereo not given),107,88.4,89.1,103,99.3,103,84.4,96,74.2,89.3,98.2,91.6,100,91.7,92.5,74.3,91.3%,75.6,99,101
CC1CN(/N=C/c2ccc([N+](=O)[O-])o2)C(=N)O1 (stereo not given),121,108,78.8,102,102,90.1,88.9,96.9,99.5,106,97.8,108,105,99.7,101,89.5,93.4%,92.7,95.4,115
CNNc1ncnc2c1cnn2-c1ccc(S(N)(=O)=O)cc1,112,78.3,112,89.5,16,106,84,93.8,89,95,103,95.2,104,105,98.5,81.4,91.2%,100,97.5,109
CSc1nc(N)c2c(n1)N(C)C=NS2(=O)=O,122,116,110,108,116,107,105,107,114,106,103,124,93.3,107,103,94.7,104%,97.4,98.3,122
COc1ccc2c3c(ccc2c1)C(=O)/C(=C\O)CC3,111,82.7,135,102,119,93.6,107,96.4,101,122,87.3,103,91.9,103,82.6,88.2,103%,107,87.1,128
CC(=O)N1N=C(c2ccc(Nc3ccnc4cc(Cl)ccc34)cc2)CC1c1ccc(Cl)cc1 (stereo not given),67.3,19.1,26.8,72.7,42.3,53.3,15.4,86.4,61.7,47.6,30.1,25.9,59.6,65.6,57.9,37.8,-50.1% (active),44.2,33.6,45.9
OCc1n(Cc2ccc3ccccc3c2)cc[n+]1Cc1ccc2ccccc2c1,84.7,22.7,38.1,51.4,57.3,60.7,79.2,68.3,18.3,41.7,100,36.6,34.8,44.5,60,37.8,-28% (active),12.8,45.4,24.9
